# In ChEMBL document CHEMBL1201862, “PubChem BioAssay data set” (2004):
# Results with a measured potency or affinity are listed apart.
# Test: M. tuberculosis growth inhibition, dose response, 7H9 media, purified and synthesized compounds, set 5 (AID 504903); call rule not given here
# Format: functional
row,SMILES,IC90
1,Cc1[nH]c2ccccc2c1C(=O)COC(=O)c1ccc([N+](=O)[O-])s1,> 50.5 µM (active)
2,CNC(=O)CSc1nc2ccccc2c(=O)[nH]1,> 100 µM (active)
3,CCCc1cc(C(N)=S)ccn1,> 100 µM (active)
4,O=C(CSc1ccccn1)NC1CCCCC1,> 100 µM (active)
